Experimental data as given in PubChem BioAssay (NCI).
The panel holds about 83,000 compounds, 20% with a hit somewhere; the sample as a whole holds those more often.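 Cell lines were cultured in 96-well plates, exposed to a single compound concentration, and assessed for percent growth 48 hours later.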 A number with no mark means an inactive call. Active and inactive are the calls of the source. Rule for the calls: active = growth percent below 10; inactive = the rest.

Experiments:
Test in all cases: NCI-60 one-dose screen, 48 h (100 = growth as untreated, 0 = no growth, -100 = all killed)
Settings in all cases: 10 µM
[1] = test system: T-47D breast
[2] = test system: MDA-MB-435 melanoma
[3] = test system: SW-620 colon
[4] = test system: MCF7 breast
[5] = test system: HCT-116 colon
[6] = test system: HCC-2998 colon
[7] = test system: KM12 colon
[8] = test system: BT-549 breast

| SMILES | growth [1] | growth [2] | growth [3] | growth [4] | growth [5] | growth [6] | growth [7] | growth [8] |
| --- | --- | --- | --- | --- | --- | --- | --- | --- |
| Cc1ccc(C(SCC(N)C(=O)O)(c2ccc(C)cc2)c2ccc(C)cc2)cc1 (stereo not drawn) | 27.2% | -59.8% (active) | 20.5% | 9.12% (active) | -25.5% (active) | 1.38% (active) | 0.314% (active) |  |
| COc1ccc2c(c1)CC=C1[C@@H]2CC[C@]2(C)C(=O)/C(=N/O)C[C@@H]12 | 90.2% |  | 78.4% |  | 61.9% | 79.7% | 92.6% | 88.8% |
| C1CN(CC2CCC(CN3CCOCC3)O2)CCO1 (stereo not drawn) | 81.5% | 104% | 92.2% | 53.2% | 89% | 102% | 105% |  |
| COC1OC(COS(=O)OC)C(O)C(O)C1OS(=O)OC (stereo not drawn) | 110% | 105% | 103% | 88.4% | 105% | 97.7% | 98.5% |  |
| CC(CN(C)C)Oc1ccccc1NC1=C(Cl)C(=O)C(Nc2ccccc2OC(C)CN(C)C)=C(Cl)C1=O (stereo not drawn) | -42% (active) | -71% (active) | -66.5% (active) | -47% (active) | -70.3% (active) | -87.4% (active) | -1.19% (active) |  |
| CC(=O)OC1C=CC(OC(C)=O)O1 (stereo not drawn) | 88.1% | 96% | 82% | 87.9% | 84.3% | 103% | 101% |  |
| O[C@@H]1CO[C@H]2[C@@H]1OC[C@@H]2O | 121% |  |  | 99.6% | 104% | 101% | 105% | 112% |
| CN(C)CCCOc1ccccc1NC1=C(Cl)C(=O)C(Nc2ccccc2OCCCN(C)C)=C(Cl)C1=O | -37% (active) | -76.2% (active) | -46.8% (active) | -52.7% (active) | -82.5% (active) | -87% (active) |  |  |
| Cc1ccc(NCCN(C)CC(C)O)c2c(=O)c3ccc(Cl)cc3sc12 (stereo not drawn) | 49.7% | -49% (active) | -46.4% (active) | 17.4% | -48.8% (active) | 18% | 43.7% |  |
| COc1ccc(C2CC(c3cc(OC)c(OC)c(OC)c3)=NN2)cc1 (stereo not drawn) | 51.7% | 19.9% | 48% | 10.2% | 53.3% | 79.3% | 15.1% |  |
| COc1ccc2nc3cc(Cl)ccc3c(N)c2c1 | -82% (active) |  | -70.2% (active) |  | -99.2% (active) | -99% (active) | -84.3% (active) | -95.6% (active) |
| CC1=NN(C(=O)c2nn(-c3ccc(Cl)cc3)cc2O)C(=O)C1 | 48.5% | 59.8% | 46.3% | 52.4% | 28.5% | 54.1% |  |  |
| CCN(CC)CCOc1cccc2c1C(=O)c1ccccc1C2=O | 107% | 100% | 87.6% | 92.1% | 70.4% | 102% | 98% |  |
| Nc1nccc(OCCO)n1 | 94.1% | 104% | 107% | 91.2% | 97.8% | 97.4% | 97.8% |  |
| CCN(CC)CCCOc1cccc2c1C(=O)c1cccc(OCCCN(CC)CC)c1C2=O | 61.7% | 39.7% | 24.4% | 11.9% | 22.5% | 57.4% | 40.9% |  |
| COc1cc(C(=O)/C(C)=C/c2c[nH]c3ccccc23)cc(OC)c1OC | 53% |  | 29.9% | 15.4% |  | 15.2% | 16.5% | -9% (active) |
| O=S(=O)(O)c1ccc(Cl)cc1 | 97.8% | 109% | 101% | 91.4% | 98.4% | 98.9% |  |  |
| CC(CN(C)C)Oc1ccc(OC(C)CN(C)C)c2c1C(=O)c1ccccc1C2=O (stereo not drawn) | 77.7% | 46.1% | 27.9% | 16.1% | 14.2% | 57.4% | 51.1% |  |

| SMILES | growth [1] | growth [2] | growth [3] | growth [4] | growth [5] | growth [6] | growth [7] | growth [8] |
| --- | --- | --- | --- | --- | --- | --- | --- | --- |
| COc1ccc(C(=O)c2cc3c(OC)c(OC)c(OC)cc3[nH]2)cc1 | 34.9% | -0.263% (active) | 33.9% | 20.4% | 28.1% | 51.3% | 12.6% |  |
| COc1cc(C2CC(c3ccccc3)=NN2C(C)=O)cc(OC)c1OC (stereo not drawn) | 34.1% | -29.4% (active) | 19.1% | 14.6% | 19.3% | 49.7% | 18.4% |  |
| Cc1c2c(nn1C(=O)c1nn(-c3ccc(Cl)cc3)cc1O)-c1ccccc1CC2 | 1.65% (active) | 34.3% | 32.4% | 12.4% | 7.08% (active) | 9.3% (active) |  |  |
| CN(C)CCCSc1ccccc1NC1=C(Cl)C(=O)C(Nc2ccccc2SCCCN(C)C)=C(Cl)C1=O | -42.8% (active) | 92.1% | -34.3% (active) | -50% (active) | 4.82% (active) | 103% | 80.2% |  |
| CCN(CC)CCCC(C)N=C(C1=C(C(=NC(C)CCCN(CC)CC)c2cccc(OC)c2)C(=O)NC1=O)c1cccc(OC)c1 (stereo not drawn) | -37.3% (active) | -91.1% (active) | -9.07% (active) | -29.8% (active) | -19% (active) | -69.9% (active) | 2.43% (active) |  |
| Nc1ncnc2c1ncn2C1(CO)OCC(O)C(O)C1O (stereo not drawn) | 96.2% | 107% | 110% | 101% | 108% | 101% | 98.6% |  |
| Nc1cc(Br)c(-c2nn3c(CCC(=O)c4nc5ccccc5[nH]4)nnc3s2)c(Br)c1 | 88% |  | 112% | 87.5% | 77.9% | 104% | 96.4% | 105% |
| CN(C)CCCOc1ccc(NC2=C(Cl)C(=O)C(Nc3ccc(OCCCN(C)C)cc3)=C(Cl)C2=O)cc1 | -39.3% (active) | -89% (active) | -58.4% (active) | -49.4% (active) | -86.9% (active) | -90.6% (active) | -63% (active) |  |
| CN(C)CCCOc1cccc(NC2=C(Cl)C(=O)C(Nc3cccc(OCCCN(C)C)c3)=C(Cl)C2=O)c1 | -44% (active) | -65.5% (active) | -61.2% (active) | -38.3% (active) | -88.7% (active) | 14% | 13.9% |  |
| CCCCCCCCCCOC(c1ccccc1)c1ccccc1 | 77.1% | 99% | 98.1% | 91.1% | 58.6% | 99% | 89.1% |  |
| C/C=C/CSC(C)(C)C(=O)NC | 100% | 106% | 104% | 93.8% | 91.2% | 101% | 102% |  |
| CCN(CC)CCOc1ccc2c(c1O)C(=O)c1ccccc1C2=O | 97.2% | 94.5% | 67.9% | 82.1% | 44.9% | 96.7% | 98% |  |
| CN(C)c1nc(N)c2nccnc2n1 | 104% |  | 99.2% | 96% | 104% |  | 101% | 104% |
| Cc1n[nH]c(C)c1N=Nc1cccc2c1C(=O)c1ccccc1C2=O | 79.3% |  | 84.6% | 81% | 77.8% | 96.1% | 99.5% | 100% |
| CCOC(=O)C(C)(c1ccccc1)c1ccccc1 | 99.1% | 106% | 105% | 99.6% | 102% | 109% | 96.4% |  |
| COc1ccc(Cl)cc1Nc1nc(C(F)(F)F)ccc1C(=O)N/N=C/c1cc(OC)c(OC)c(OC)c1 | 29.7% |  | 16.7% | 17.8% |  | 8.93% (active) |  | 15.9% |
| O=C(c1ccccc1)N(C(=O)c1ccccc1)N1CCCC1 | 99.9% |  | 100% | 105% | 106% |  | 107% | 105% |
